Holding throughout (conditions): mRNA level, 48 h; actives raise or lower the signal
Read-out in test [1]: Cytochrome P450 (CYP2B6), CYP2B6 (gene 1555)
In words: LTEA_HepaRG_CYP2B6: Life Technologies and Expression Analysis (LTEA) Assay for Cytochrome P450 (CYP2B6) using HepaRG (AID 2283481). Summed up: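 Human HepaRG, 48 h dosing, 0.5% DMSO vehicle, top dose 100 uM. CYP2B6 transcript by qRT-PCR, housekeeping-normalized, bidirectional curve fit.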

Read-out in the next test: CYP2C8 (gene 1558)
In words: LTEA_HepaRG_CYP2C8: Life Technologies and Expression Analysis (LTEA) Assay for CYP2C8 using HepaRG (AID 2283483). Summed up: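 HepaRG (human liver line), 48 h chemical exposure, 8-pt half-log series from 100 uM, 0.5% DMSO vehicle. Readout: CYP2C8 transcript by qRT-PCR, housekeeping-normalized. Bidirectional fit vs DMSO baseline.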

Read-out in the next test: CYP2C9 (gene 1559)
Briefly: LTEA_HepaRG_CYP2C9: Life Technologies and Expression Analysis (LTEA) Assay for CYP2C9 using HepaRG (AID 2283484). In a few lines:
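HepaRG, 48 h dosing, 8-pt half-log series, top 100 uM, 0.5% DMSO vehicle. Read-out: CYP2C9 transcript by TaqMan qRT-PCR, housekeeping-normalized (ACTB/GAPDH/POLR2A). Gain or loss fitted vs DMSO baseline.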

Read-out in the next test: CYP2E1 (gene 1571)
In words: LTEA_HepaRG_CYP2E1: Life Technologies and Expression Analysis (LTEA) Assay for CYP2E1 using HepaRG (AID 2283485). Summed up: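 Readout is qRT-PCR of CYP2E1 mRNA, normalized to three housekeeping genes and fitted bidirectionally against 0.5% DMSO. HepaRG cells were dosed 48 h at eight concentrations, highest 100 uM with half-log dilutions.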

Read-out in a further test: CYP4A11 (gene 1579)
Briefly: LTEA_HepaRG_CYP4A11: Life Technologies and Expression Analysis (LTEA) Assay for CYP4A11 using HepaRG (AID 2283486). In a few lines: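 Human hepatic HepaRG cultures receive duplicate 48 h exposures across a concentration-response series topping at 100 uM. Expression changes in CYP4A11 are measured by qRT-PCR relative to DMSO controls.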

Read-out in test [2]: Cytochrome P450 3A4 (Homo sapiens) (UniProt P08684)
In words: LTEA_HepaRG_CYP3A4: Life Technologies and Expression Analysis (LTEA) Assay for CYP3A4 using HepaRG (AID 2283487). In a few lines: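 HepaRG, 48 h exposure, 8-pt CRC from 100 uM (half-log), 0.5% DMSO, duplicates; serum-free induction medium. Readout: CYP3A4 mRNA, qRT-PCR, ACTB/GAPDH/POLR2A normalization. Bidirectional fit vs DMSO.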

Read-out in test [3]: DNA damage-inducible transcript 3 (DDIT3), DDIT3 (gene 1649)
In words: LTEA_HepaRG_DDIT3: Life Technologies and Expression Analysis (LTEA) Assay for DNA damage-inducible transcript 3 (DDIT3) using HepaRG (AID 2283488). In a few lines:
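Cells are human HepaRG liver cells treated for 48 h with eight half-log concentrations up to 100 uM in 0.5% DMSO. Transcript levels come from qRT-PCR normalized to three housekeeping genes, with activity fitted in both directions relative to vehicle.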

Read-out in test [4]: Pro-epidermal growth factor (Homo sapiens) (UniProt P01133)
Briefly: LTEA_HepaRG_EGF: Life Technologies and Expression Analysis (LTEA) Assay for Epidermal growth factor (EGF) using HepaRG (AID 2283489). Summed up:
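Concentration-response mRNA assay: HepaRG cells dosed 48 h (max 100 uM, 0.5% DMSO), EGF measured by qRT-PCR and normalized to ACTB/GAPDH/POLR2A.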

Read-out in test [5]: Early growth response protein 1 (EGR1) transcription factor, EGR1 (gene 1958)
In words: LTEA_HepaRG_EGR1: Life Technologies and Expression Analysis (LTEA) Assay for Early growth response protein 1 (EGR1) transcription factor using HepaRG (AID 2283490). In a few lines:
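HepaRG, 48 h exposure, 8-pt half-log series from 100 uM, 0.5% DMSO vehicle; EGR1 transcript by TaqMan qRT-PCR (Fluidigm array), housekeeping-normalized; bidirectional fit relative to DMSO baseline.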

Read-out in test [6]: Cytochrome P450 3A7 (Homo sapiens) (UniProt P24462)
Briefly: LTEA_HepaRG_CYP3A7: Life Technologies and Expression Analysis (LTEA) Assay for CYP3A7 using HepaRG (AID 2283492). Summed up: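 qRT-PCR of CYP3A7 in HepaRG lysates after 48 h treatment; concentration-response (8 points, max 100 uM) analysed bidirectionally relative to 0.5% DMSO controls.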

Read-out in the next test: CYP3A5 (gene 1577)
Briefly: LTEA_HepaRG_CYP3A5: Life Technologies and Expression Analysis (LTEA) Assay for CYP3A5 using HepaRG (AID 2283493). Summed up: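 Human HepaRG hepatic cells receive 48 h chemical treatment at eight concentrations (half-log steps from 100 uM) in 0.5% DMSO. Expression of CYP3A5 is quantified by Fluidigm qRT-PCR and normalized to three reference genes.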

Read-out in test [7]: Fatty Acid-Binding Protein 1 (FABP1), FABP1 (gene 2168)
Briefly: LTEA_HepaRG_FABP1: Life Technologies and Expression Analysis (LTEA) Assay for Fatty Acid-Binding Protein 1 (FABP1) using HepaRG (AID 2283494). Summed up: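 qRT-PCR readout of FABP1 transcript (normalized to three housekeeping genes) after 48 h chemical exposure of HepaRG cells; eight concentrations, half-log steps, max 100 uM, 0.5% DMSO vehicle; gain or loss fitted relative to DMSO baseline.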

Read-out in test [8]: Cytochrome P450 4A22 (Homo sapiens) (UniProt Q5TCH4)
Briefly: LTEA_HepaRG_CYP4A22: Life Technologies and Expression Analysis (LTEA) Assay for Cytochrome P450 4A22 (CYP4A22) using HepaRG (AID 2283495). Summed up:
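Concentration-response (8 points, max 100 uM, 0.5% DMSO) in human HepaRG liver cells after 48 h exposure. CYP4A22 mRNA by TaqMan qRT-PCR with housekeeping-gene normalization.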

Read-out in test [9]: Cytochrome P450 7A1 (Homo sapiens) (UniProt P22680)
In words: LTEA_HepaRG_CYP7A1: Life Technologies and Expression Analysis (LTEA) Assay for Cytochrome P450 7A1 (CYP7A1) using HepaRG (AID 2283496). In a few lines:
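HepaRG, 48 h exposure, 8-pt half-log series from 100 uM, 0.5% DMSO vehicle, duplicates. Readout: TaqMan qRT-PCR mRNA vs three housekeeping genes; bidirectional curve fit against DMSO baseline.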

Read-out in test [10]: Glutamate-cysteine ligase catalytic (GCLC), GCLC (gene 2729)
In words: LTEA_HepaRG_GCLC: Life Technologies and Expression Analysis (LTEA) Assay for Glutamate-cysteine ligase catalytic (GCLC) using HepaRG (AID 2283498). Summed up: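 HepaRG, 48 h exposure, 8-pt half-log series from 100 uM, 0.5% DMSO vehicle; TaqMan qRT-PCR for GCLC mRNA, housekeeping-normalized; bidirectional curve fit vs DMSO baseline.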

Read-out in test [11]: growth arrest and DNA damage 45 (GADD45G), GADD45G (gene 10912)
In words: LTEA_HepaRG_GADD45G: Life Technologies and Expression Analysis (LTEA) Assay for growth arrest and DNA damage 45 (GADD45G) using HepaRG (AID 2283499). In a few lines: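 Concentration-response in HepaRG: 48 h dosing, 0.5% DMSO, highest level 100 uM. GADD45G expression by qRT-PCR, normalised to endogenous controls; bidirectional fit to DMSO.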

Read-out in test [12]: Glutamate-cysteine ligase regulatory (GCLM), GCLM (gene 2730)
Briefly: LTEA_HepaRG_GCLM: Life Technologies and Expression Analysis (LTEA) Assay for Glutamate-cysteine ligase regulatory (GCLM) using HepaRG (AID 2283500). Summed up:
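Endpoint is GCLM transcript level by qRT-PCR, normalized to three housekeeping genes, after 48 h chemical exposure of human HepaRG cells (0.5% DMSO vehicle, top 100 uM, half-log dilutions). Fitting was bidirectional relative to DMSO.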

Read-out in test [13]: Glutathione S-Transferase (GSTA2), GSTA2 (gene 2939)
Briefly: LTEA_HepaRG_GSTA2: Life Technologies and Expression Analysis (LTEA) Assay for Glutathione S-Transferase (GSTA2) using HepaRG (AID 2283497). In a few lines: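 qRT-PCR readout of GSTA2 transcript, normalized to three housekeeping genes, fitted bidirectionally against 0.5% DMSO baseline. Differentiated HepaRG cells received compound for 48 h at 8 concentrations (top 100 uM, half-log steps).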

Calls of active or inactive are those of the source. Rule for the calls: active = hit-call score of the fitted dose curve at least 0.9, where 1 is the maximum; inactive = score below 0.9.

Cytochrome P450 3A4 (Homo sapiens), sequence (P08684 whole entry, looked up): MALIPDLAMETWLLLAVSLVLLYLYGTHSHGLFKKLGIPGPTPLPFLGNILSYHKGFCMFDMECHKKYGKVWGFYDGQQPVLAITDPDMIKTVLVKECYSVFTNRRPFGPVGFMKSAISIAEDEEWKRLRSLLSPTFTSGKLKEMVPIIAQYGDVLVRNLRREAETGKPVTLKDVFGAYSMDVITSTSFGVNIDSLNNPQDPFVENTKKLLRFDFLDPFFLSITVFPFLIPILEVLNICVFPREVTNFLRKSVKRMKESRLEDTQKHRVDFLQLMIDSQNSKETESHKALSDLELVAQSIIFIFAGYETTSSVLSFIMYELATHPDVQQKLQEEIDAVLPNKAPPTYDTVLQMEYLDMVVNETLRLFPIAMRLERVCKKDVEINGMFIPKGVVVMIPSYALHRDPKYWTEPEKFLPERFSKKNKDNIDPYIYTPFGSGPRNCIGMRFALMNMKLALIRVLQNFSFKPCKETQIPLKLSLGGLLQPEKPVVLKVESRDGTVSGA
Cytochrome P450 3A7 (Homo sapiens), sequence (P24462 whole entry, looked up): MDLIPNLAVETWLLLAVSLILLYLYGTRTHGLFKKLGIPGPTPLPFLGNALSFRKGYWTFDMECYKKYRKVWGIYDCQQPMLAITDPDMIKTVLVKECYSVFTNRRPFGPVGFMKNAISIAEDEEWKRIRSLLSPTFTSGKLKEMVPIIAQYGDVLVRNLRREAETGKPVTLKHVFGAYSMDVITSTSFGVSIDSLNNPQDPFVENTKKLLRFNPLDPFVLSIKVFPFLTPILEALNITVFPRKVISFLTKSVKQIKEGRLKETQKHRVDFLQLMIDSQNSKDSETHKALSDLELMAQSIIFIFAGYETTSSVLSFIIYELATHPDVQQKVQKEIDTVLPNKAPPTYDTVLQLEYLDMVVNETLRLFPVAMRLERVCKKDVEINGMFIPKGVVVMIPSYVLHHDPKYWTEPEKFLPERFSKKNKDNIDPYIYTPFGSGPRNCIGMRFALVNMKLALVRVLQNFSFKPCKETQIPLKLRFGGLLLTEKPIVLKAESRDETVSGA

On to `C=CCC1=C(C)[C@@H](OC(=O)[C@@H]2[C@@H](C=C(C)C)C2(C)C)CC1=O`, for which the AC50 (commonly the midpoint of the concentration-response curve, whichever way the signal moves) in test [1] is 85.4 µM (active); in the test with CYP2E1 (gene 1571), 62.1 µM (active); in the test with CYP4A11 (gene 1579), 88.3 µM (active); in test [7] it was 50 µM (active); in test [8] it was 83.9 µM (active). In addition, the molecule was classed as inactive (in the test with CYP2C8 (gene 1558); in the test with CYP2C9 (gene 1559); in [2]; in test [3]; in test [4]; in [5]). The result (in [6]; with CYP3A5 (gene 1577); in test [9]; in test [10]; in test [11]; in test [12]) was inactive.
Consider `CCCCOC(=O)c1ccccc1C(=O)OCCCC`, for which the call (in test [1]; with CYP2C8 (gene 1558); with CYP2C9 (gene 1559); with CYP2E1 (gene 1571); in the test with CYP4A11 (gene 1579); in test [2]) was inactive. Further, the outcome (in test [3]; in [4]; in test [5]; in [6]; with CYP3A5 (gene 1577); in [7]) was inactive. Besides, the outcome in test [8], in test [9], in test [10], in test [11] and in [12] was inactive.
As to `CCc1nn(C)c(C(=O)NCc2ccc(C(C)(C)C)cc2)c1Cl`, the AC50 in test [1] is 0.346 µM (active); with CYP2C8 (gene 1558), 0.414 µM (active); with CYP2C9 (gene 1559) it was 5.99 µM (active); with CYP2E1 (gene 1571) it was 0.507 µM (active); with CYP4A11 (gene 1579), 0.393 µM (active); in [2], 13.3 µM (active). Also, the AC50 in [3] is 0.738 µM (active); in [4] it was 50 µM (active); in test [5] it was 50 µM (active); in [6] it was 0.35 µM (active); in the test with CYP3A5 (gene 1577) it was 88.9 µM (active); in test [7], 5 µM (active). The AC50 in [8] is 0.677 µM (active); in test [9], 11.9 µM (active); in test [10], 50 µM (active); in test [11], 0.6 µM (active); in [12] it was 12.2 µM (active).
In the case of `C=CC1(C)OC(=O)N(c2cc(Cl)cc(Cl)c2)C1=O` (centres undefined), the AC50 was 7.99 µM (active) in test [1]; 16.7 µM (active) with CYP2C8 (gene 1558); 40.1 µM (active) in the test with CYP2E1 (gene 1571); 13.6 µM (active) in [2]; 20.8 µM (active) in test [6]. Besides, the result (in the test with CYP2C9 (gene 1559); with CYP4A11 (gene 1579); in test [3]; in test [4]; in [5]; with CYP3A5 (gene 1577)) was inactive. In addition, the result in test [7], in test [8], in [9], in [13], in test [10] and in test [11] was inactive. In test [12], the molecule was classed as inactive.

The record behind these values is PubChem BioAssay (EPA / NIEHS).
